The values that follow come from PubChem BioAssay (Tox21).

Results filed as inconclusive are left out. Active and inactive are the calls of the source. Calls follow the shape of the dose curve; as a rule, active = well fitted cell-killing curve with a large enough effect in the repeat runs; inconclusive = weak or mixed curves, or effect the other way; inactive = flat fitted curve, though single readings scatter.
% is scaled to controls: 0 for no effect and ±100 for the full control effect.

A short description of the test: qHTS assay to identify small molecule agonists of the TGF-beta/Smad signaling pathway - cell viability counter screen (AID 1346829). Also: top concentration of the series differs between compounds; nearly all actives have a fitted effect of over 45% in size. The settings on record: SBE-bla HEK293T viability, CellTiter-Glo luminescence, 5 h; series mostly up to 76.8 µM. The source says:
National Center for Advancing Translational Sciences [NCATS]
NIH Chemical Genomics Center [NCGC]
U.S. Environmental Protection Agency [EPA]
National Institutes of Environmental Health Sciences [NIEHS]
National Toxicology Program [NTP]
U.S. Food and Drug Administration [FDA]
Transforming growth factor beta (TGF-beta) superfamily consists of a large number of structurally related dimeric proteins that act as hormones or local mediators in regulating a wide range of biological functions. This superfamily includes TGF-betas themselves, the bone morphogenetic proteins (BMPs) and the activins. These ligands induce oligomerization of serine/threonine receptor kinases and phosphorylate the cytoplasmic signaling molecules of Smad protein family. CellSensor SBE-bla HEK 293T cell line (Life Technologies, Carlsbad, CA), responsive to TGF-beta was used to screen Tox21 10K compound library for identification of agonists/antagonists of the Smad signaling pathway. This cell line contains a beta-lactamase reporter gene under control of the Smad binding element (SBE) stably integrated into HEK 293T cells. Also cytotoxicity of the compounds was tested in parallel by measuring the cell viability using CellTiter-Glo assay system in the same wells.
Tox21 Assay Protocol Summary:
SBE-bla HEK 293T cells were dispensed at 4,000/well in 6 uL of assay medium into black wall/clear-bottom 1536-well plates using a Multidrop Combi (ThermoFisher Scientific, Waltham, MA) dispenser. After the assay plates were incubated at 37 C and 5% CO2 for an overnight, 23 nL of compounds dissolved in DMSO, positive controls or DMSO only was transferred to the assay plate by a Pintool station (Kalypsys, San Diego, CA). The assay plates were incubated at 37 C and 5% CO2 for 5 hr. One uL of LiveBLAzer B/G FRET substrate (Life Technologies) was added using a Flying Reagent Dispenser (FRD, Aurora Discovery, San Diego, CA) and the plates were incubated at room temperature for 2 hr. Fluorescence intensity (405 nm excitation, 460 nm and 530 nm emissions) was measured using an Envision plate reader (PerkinElmer, Shelton, CT). For cytotoxicity read, 4 uL of CellTiter-Glo reagent (Promega Corporation, Madison, WI) was added to each well of the assay plates using FRD. After 30min incubation at room temperature, the luminescence intensity was measured using ViewLux plate reader (PerkinElmer).
With `CCOCCOCCOC(C)=O`, the result was inactive. In the case of `CCCCCCCCCCCCCCCC(=O)OC`, the activity change, negative = cytotoxicity is -0.944% [at 15.8 µM] (inactive). For the compound `N#Cc1cc(NC(=O)C(=O)O)c(Cl)c(NC(=O)C(=O)O)c1`, the compound was called inactive.

`CN(C)c1ccncc1`: the call was inactive. Same read-out and setting: the result for `O=C(O)CCCCCCCCCC(=O)O` reads “inactive”. In the case of `CCCCOCCCC`, the compound was called inactive.

With `CC(C)(C)NCC(O)COc1cccc2c1CCC(=O)N2` (stereo not given), the outcome was inactive. As to `NNC(=O)CCCCC(=O)NN`, the result was inactive. With `Cc1cc(O)c(Cl)cc1C`, the compound was called inactive. For the compound `O=C(O)/C=C(\CC(=O)O)C(=O)O`, the call was inactive. Still for that read-out and setting: as for `C=CCn1cc[n+](C)c1`, the entry is “inactive”. As for `CCCCN1C(=O)c2ccccc2C1=O`, the call was inactive.

Consider `C=CCN1CCc2nc(N)sc2CC1`, for which the outcome was inactive. Same read-out and setting: as for `Cc1ccc(N)nc1`, the entry is “inactive”; as for `N=C(N)S(=O)O`, “inactive”; as for `CCc1ncc(C)[nH]1`, “inactive”. On to `C[C@]12C=CC(=O)C=C1[C@@H](F)C[C@@H]1[C@@H]2[C@@H](O)C[C@@]2(C)[C@H]1CC[C@]2(O)C(=O)CO`, for which the compound was called inactive.

As for `Cc1cc(C)c(N)c(Cl)c1`, the compound was called inactive. In the case of `COc1cc(C(=O)NC2CCCNC2)cc(OC)c1OC` (stereo not given), the compound was called inactive.

In the case of `CO/N=C(\C(=O)O)c1csc(NC(=O)CCl)n1`, the call was inactive. Regarding `CCCCCCCCS(=O)(=O)O`, the call was inactive. With `C=C(C)C(=O)OCCOC1CC2CC1C1C=CCC21` (stereo not given), the result was inactive. As to `O=C(O)Cc1c(Cl)ccc(Cl)c1Cl`, the compound was classed as inactive. For the compound `O=C(OOC(=O)c1ccccc1)c1ccccc1`, the call was inactive. Turning to `COc1cc(S(N)(=O)=O)cc(C(=O)O)c1OC`, the compound was classed as inactive.

For `CC[C@@]1(c2ccccc2)NC(=O)N(C)C1=O`, the compound was called inactive.

As for `O=C(O)Cc1ccccc1Oc1ccc(Cl)cc1Cl`, the compound was called inactive.

Regarding `CCCCCCCCCCCCCC(=O)OCC`, the result was inactive.

For the compound `NC[C@H]1O[C@H](O[C@H]2[C@H](O)[C@@H](O[C@H]3O[C@H](CO)[C@@H](O)[C@H](N)[C@H]3O)[C@H](N)C[C@@H]2N)[C@H](N)[C@@H](O)[C@@H]1O`, the activity change, negative = cytotoxicity is -5.22% [at 15.8 µM] (inactive). Regarding `CCCCN=C(N)N=C(N)N`, the compound was called inactive. Turning to `Nc1nc(Cl)cc(Cl)n1`, the outcome was inactive. On the same count and under the same terms, as for `CCCCC(O)/C=C(C)/C=C/C=C/C(=O)N1CCCC1=O` (stereo not given), the entry is “inactive”. With `CN(C)CCCN(C)C`, the activity change, negative = cytotoxicity was 0.619% [at 6.97 µM] (inactive).

On to `CCC(=O)OCCOc1ccccc1`, for which the result was inactive. For the compound `COC(=O)c1ccc(NC(C)=O)cc1OC`, the call was inactive. The same measure, in the same setting: the result for `O=c1c(O)c(O)c1=O` reads “inactive”; that for `CC(C)C[P+](C)(CC(C)C)CC(C)C`, “inactive”. Still for that read-out and setting: as for `CCOC(=O)COc1ccc2c(C)c(CCN(CC)CC)c(=O)oc2c1Cl`, the entry is “inactive”.

For the compound `O=C1CC2(CCCC2)CC(=O)N1CCNCC1COc2ccccc2O1` (stereo not given), the compound was called inactive. On to `c1cc2ccc3ccc4ccc5cccc6c(c1)c2c3c4c56`, for which the activity change, negative = cytotoxicity was 8.19% [at 2.72 µM] (inactive).
